Results on 36 molecules are retold here after ChEMBL document CHEMBL2218924, “A broad activity screen in support of a chemogenomic map for kinase signalling research and drug discovery” (Biochem J, 2013).

Assay [1] addresses RAC-alpha serine/threonine-protein kinase (Homo sapiens) (UniProt P31749). The note with it: at 1 µM.
The target is the same in assay [2]. The note with it: at 10 µM.

Chain of RAC-alpha serine/threonine-protein kinase (Homo sapiens) (P31749 whole entry): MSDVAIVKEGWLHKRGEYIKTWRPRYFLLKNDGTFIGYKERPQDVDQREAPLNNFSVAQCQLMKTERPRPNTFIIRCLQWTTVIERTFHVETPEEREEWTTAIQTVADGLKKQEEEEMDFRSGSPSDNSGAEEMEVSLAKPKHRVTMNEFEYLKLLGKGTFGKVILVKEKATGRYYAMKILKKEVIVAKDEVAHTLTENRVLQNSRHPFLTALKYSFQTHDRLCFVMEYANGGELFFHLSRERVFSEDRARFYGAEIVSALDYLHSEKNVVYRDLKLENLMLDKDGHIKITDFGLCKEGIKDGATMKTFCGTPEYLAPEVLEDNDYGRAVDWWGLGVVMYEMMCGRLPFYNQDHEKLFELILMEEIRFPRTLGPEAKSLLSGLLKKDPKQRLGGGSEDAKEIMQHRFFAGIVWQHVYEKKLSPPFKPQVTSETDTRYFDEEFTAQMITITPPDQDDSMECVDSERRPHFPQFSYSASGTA

As for `CC[n+]1c(/C=C/N(C)c2ccccc2)n(-c2ccccc2)c2ccc(-c3nc4ccccc4s3)cc21`, the residual activity amounted to 99% in assay [1] and 107% in assay [2]. The matching figures for `Oc1ccc(-c2nc(-c3ccc(F)cc3)c(-c3ccncc3)[nH]2)cc1`: 113% and 112%. The matching figures for `CCOc1cc2ncnc(Nc3cccc(Br)c3)c2cc1OCC`: 101% and 109%.

In the case of `O=C1NC(=O)C(c2cn(CCCn3ccnc3)c3ccccc23)=C1Nc1ccccc1`, the residual activity in assay [1] is 104%; in assay [2], 102%. The like results for `Cc1cc(Nc2nc(-c3ccccc3)nc3ccccc23)n[nH]1` were, in that order, 113% and 101%. The like results for `CO[C@H]1C[C@@H]2CC[C@@H](C)[C@@](O)(O2)C(=O)C(=O)N2CCCC[C@H]2C(=O)O[C@H]([C@H](C)C[C@@H]2CC[C@@H](O)[C@H](OC)C2)CC(=O)[C@H](C)/C=C(\C)[C@@H](O)[C@@H](OC)C(=O)[C@H](C)C[C@H](C)/C=C/C=C/C=C/1C` were, in that order, 105% and 98%. The like results for `O=C(c1ccccc1)c1ccc(N2CCOCC2)cc1O` were, in that order, 96% and 98%. `Oc1ccc(Nc2nc(-c3ccc(Cl)cc3)cs2)cc1`: the residual activity in assay [1] turned out to be 124%; in assay [2], 94%. In the case of `NC(=O)c1ccc2[nH]c(-c3ccc(Oc4ccc(Cl)cc4)cc3)nc2c1`, the residual activity in assay [1] turned out to be 109%; in assay [2] it was 112%.

`O=S(=O)(NCCNC/C=C/c1ccc(Br)cc1)c1cccc2cnccc12`: the residual activity in assay [2] worked out at 22%. As for `CCCCc1c(-c2ccc(OC)cc2)[nH]c2nccnc12`, the residual activity in assay [1] came to 118%; in assay [2], 106%. The like results for `O=C1NC(=O)c2cc(Nc3ccc(F)cc3)c(Nc3ccc(F)cc3)cc21` were, in that order, 101% and 107%. On to `CC(C)n1cnc2c(NCc3ccccc3)nc(NCCCO)nc21`, for which the residual activity in assay [1] worked out at 107%; in assay [2], 110%. The matching figures for `c1ccc2c(-c3ccncc3)c[nH]c2c1`: 103% and 104%. Regarding `NCCNc1ncc(C(N)=O)c(Nc2cccc(C(F)(F)F)c2)n1`, the residual activity in assay [2] came out at 112%.

On to `CN(C)CCCn1cc(C2=C(c3c[nH]c4ccccc34)C(=O)NC2=O)c2ccccc21`, for which the figures for the residual activity in assay [1] and in assay [2] were 103% and 104%, respectively.

Regarding `Nc1ccc2ncnc(NCCc3ccc(Oc4ccccc4)cc3)c2c1`, the residual activity turned out to be 110% in assay [1] and 108% in assay [2]. The matching figures for `COc1ccc(C(=O)Nc2sc3c(c2C(N)=O)CCCC3)cc1OC`: 103% and 109%.

For `Oc1c2ccccc2c2c3c(cccc13)N=N2`, the residual activity in assay [2] was determined as 110%.

As for `O=C1NC(=O)/C(=C\c2ccc3nccnc3c2)S1`, the residual activity in assay [1] worked out at 106%; in assay [2], 108%. In the case of `O=[N+]([O-])c1ccc(-c2nc(-c3ccc(F)cc3)c(-c3ccncc3)[nH]2)cc1`, the residual activity in assay [1] amounted to 112%; in assay [2], 103%. The like results for `O=C1Nc2cc(Br)ccc2/C1=C1/Nc2ccccc2/C1=N\O` were, in that order, 114% and 107%.

Turning to `COc1cc2ncnc(N3CCN(C(=O)Nc4ccc(Oc5ccccc5)cc4)CC3)c2cc1OC`, the figures for the residual activity in assay [1] and in assay [2] were 106% and 107%, respectively.

For the molecule `O=C(O)c1ccc2c3c1cccc3c(=O)n1c3ccccc3nc21`, the results for the residual activity in assay [1] and in assay [2] were 111% and 100%, respectively. As for `COc1ccc(OC)c2c(=S)c3ccccc3[nH]c12`, the residual activity was found to be 109% in assay [1] and 104% in assay [2]. `COc1ccc(CNc2nc(N(CCO)CCO)nc3c2ncn3C(C)C)cc1`: the residual activity in assay [1] was determined as 118%; in assay [2], 111%. The like results for `O=C1NC(=O)c2c1c1c3ccccc3[nH]c1c1[nH]c3cc(Br)ccc3c21` were, in that order, 103% and 106%. The matching figures for `Cn1cnc2cc3c(Nc4cccc(Br)c4)ncnc3cc21`: 95% and 109%. The matching figures for `COc1cc2nccc(Oc3ccc(NC(=O)Nc4cc(C)on4)c(Cl)c3)c2cc1OC`: 97% and 101%. On to `Cc1cccc(-c2[nH]c(C(C)(C)C)nc2-c2ccc3c(c2)OCO3)n1`, for which the residual activity was 100% in assay [1] and 107% in assay [2]. The matching figures for `Oc1n[nH]c2nnc(-c3c(-c4ccccc4)nn4ccccc34)cc12`: 105% and 111%. The matching figures for `O=c1cc(N2CCOCC2)oc2c1ccc1ccccc12`: 103% and 106%.

On to `COc1ccc(CNC(=O)Nc2ncc([N+](=O)[O-])s2)cc1`, for which the values for the residual activity in assay [1] and in assay [2] were 116% and 106%, respectively. The like results for `CC(C)n1cnc2/c(=N/c3cccc(Cl)c3)nc(NCCO)[nH]c21` were, in that order, 111% and 109%. The like results for `Nc1n[nH]c2nnc(-c3c(-c4ccccc4)nn4ccccc34)cc12` were, in that order, 111% and 99%. The matching figures for `Cn1c2ccccc2c2c3c(c4c5ccccc5n(CCC#N)c4c21)CNC3=O`: 106% and 105%.
